Experimental data taken from PubChem BioAssay AID651707 (NMMLSC, 2012).
Out of some 2,300 compounds screened, about 170 (7.4%) were called active.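 The calls were made as follows: active = over 5% cells positive for green fluorescent reporter, or over 2% positive for both it and APC stain; inactive = the rest, inconclusive results apart.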 A selection follows.

Assay: intrinsic compound fluorescence in ER-HoxA9 progenitors, confirmation, artefact control for AML myeloid differentiation project, cell-based, flow cytometry, GFP/APC, Cherry Pick01 (AID 651707);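 as to double positive: share of cells both GFP positive and bound by Mac1 APC antibody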;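 as to fluorescence response: range taken on the double positive population between DMSO and positive control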
Settings: no estrogen, GFP autofluorescence flow cytometry, stronger effect = higher value; double positive: measured here: double positive GFP/APC population; fluorescence response: vehicle wells 0%, positive control 100%

Fluorescence response, active:
N#C/C(=C/c1ccc(N2CCCCC2)o1)C(=O)NCCc1c[nH]c2ccccc12 64.7%
CCN(CC)C(=O)CSC(Nc1cccc(F)c1)=C(C#N)C#N 7.7%
CC(=O)Nc1ccc(S(=O)(=O)Nc2ccc(N3CCCCC3)cc2)cc1 10.5%
Cc1ccc(Nc2cc(C)nc3c(C)ccc([N+](=O)[O-])c23)cc1 6.7%
COc1cc(/C=C2/SC(=S)N(Cc3ccccc3)C2=O)cc(OC)c1O 97.2%

Fluorescence response, inactive:
COc1ccc(-c2nnc(SCC(=O)c3cccs3)o2)c(OC)c1 3.4%
Clc1ccc(-c2nnc(SCc3nc4ccccc4s3)o2)cc1 0%
CNC[C@H]1Oc2c(NC(=O)C3CCCCC3)cccc2C(=O)N([C@H](C)CO)C[C@@H]1C 0%
Cn1c(CNC(=O)c2ccccc2F)nnc1SCc1ccc(F)cc1 0%
Cc1ccc2nc(-c3ccccn3)cc(C(=O)Nc3ccc4c(c3)OCO4)c2c1 0%
CC(C)CC(COCc1ccc(Cl)cc1)N1CCN(C(=O)c2ccc(C(F)(F)F)cc2)CCC1=O (stereo not drawn) 0%
Cc1cc(NC(=O)CSc2nc(C(C)C)nc3sc4c(c23)CCC(C)C4)no1 (stereo not drawn) 1.4%
CCN(CC)c1ccc(/C=N/NC(=O)CNC(=O)c2cccs2)cc1 0%
Cc1ccc(-n2nc3cc(C)c(NC(=O)c4cccnc4)cc3n2)cc1 4.7%
Cc1cc(C)n(C(=O)c2ccc(C)c(S(=O)(=O)N3CCOCC3)c2)n1 2.3%
O=S(=O)(c1ccc(Br)cc1)c1nc(-c2ccccc2)oc1NCc1cccnc1 1.5%
CSc1nnc(-c2ccncc2)n1CCCN1CCCC1=O 0%
O=C(NC(=O)c1ccccc1)Nc1ccccc1O 1.3%
CCC1CCCCN1CCCNC(=O)Cn1nc(-c2ccccc2)ccc1=O (stereo not drawn) 0%
CCOc1ccc(NC(=O)CSc2nc3c(c(=O)n2-c2ccccc2OC)SCC3)cc1 0.5%
N#CC1=C(N)Oc2c(sc3ccccc23)C1c1ccco1 (stereo not drawn) 0%
CC(C)CNC(=O)COC(=O)/C=C/c1ccccc1[N+](=O)[O-] 0%
CC1=C(C(N)=O)C(c2ccc3c(c2)OCO3)n2nc(-c3cccc(C)c3)nc2N1 (stereo not drawn) 0%
COc1ccc(S(=O)(=O)N2CCC(C(=O)N3CCc4ccccc4C3)CC2)cc1OC 0%
Fc1cccc(Cl)c1CSc1ccc(-c2ccco2)nn1 0.5%
CN1OC(COC(=O)c2ccc(Cl)cc2)CC1c1ccccc1 (stereo not drawn) 0.3%
COc1ccc(C(C(=O)NCc2ccccc2)n2c(=O)c(-c3ccccc3)nc3ccccc32)cc1 (stereo not drawn) 0.7%
CCOc1ccc(C(=O)Nc2ccc(S(=O)(=O)NCC3CCCO3)cc2)cc1OCC (stereo not drawn) 0.3%
COc1ccccc1CNC(=O)c1cc(-c2cc(Cl)ccc2C)n[nH]1 0%
COc1ccc(N(CC(=O)NC2CCCCCCC2)S(=O)(=O)c2c(C)nn(C)c2C)cc1 0%
CCOC(=O)C(C(=O)OCC)C(C#N)c1ccccc1 (stereo not drawn) 0%
CC(=O)Nc1ccc(S(=O)(=O)Nc2ccc(N3CCOCC3)c(F)c2)cc1 0.8%
Cc1nc(C)c(-c2nnc(-c3cccc(S(=O)(=O)N(C)C)c3)o2)cc1C(=O)NN 0.7%
COc1ccc(-c2ccc(OC(=O)NC3CCS(=O)(=O)C3)cc2)cc1 (stereo not drawn) 0.7%
Cc1cccc(-n2c(SCC(=O)Nc3cccc(S(=O)(=O)NC4=NCCCCC4)c3)nc3ccccc3c2=O)c1C 0%
CC1CCCC(NC(=O)CN2CCN(Cc3ccc(Cl)cc3)C2=O)C1C (stereo not drawn) 0%
CCOC(=O)c1c(-c2ccccc2)oc2ccc(OCC(=O)NN)cc12 0%
CCOC(=O)C1=C(CN2CCc3ccccc32)NC(=O)NC1c1cccc([N+](=O)[O-])c1 (stereo not drawn) 0%
COc1ccccc1NC(=O)c1cc(Cl)nnc1Cl 0.6%
O=C(CN(c1ccccc1)S(=O)(=O)c1ccc(Cl)cc1)Nc1ccccc1C(=O)N1CCCC1 0%
Cc1cc(C)c(S(=O)(=O)NCC2CCC(C(=O)NCc3ccc4c(c3)OCO4)CC2)c(C)c1 (stereo not drawn) 0.2%
Cc1ccc2c(c1)C1C[N+](C)(CC(=O)c3ccccc3)CCC1N2C(=O)c1ccccc1Cl (stereo not drawn) 0%
Cc1nn(-c2ncccn2)c2c1C(=O)CC(C)(C)C2Br (stereo not drawn) 0%
COc1ccccc1N1CCN(C(=O)c2cc(-c3ccc(Br)cc3)on2)CC1 0.3%
O[C@H]1C[C@H](c2ccc(Cl)cc2)N(Cc2cccs2)C[C@@H]1n1cc(C2CC2)nn1 0.5%
CCOC(=O)c1c(-c2ccc(C)cc2)csc1/N=C(\C)C1=C(O)c2ccccc2C1=O 0%
O=C(Nc1ccccc1N1CCN(c2ccccc2)CC1)c1cccc(F)c1 0%
CCc1c(C)sc(NC(=O)c2cccs2)c1C(N)=O 0%
O=C(Nc1cccc2ncccc12)c1ccc(-c2ccc(Cl)cc2Cl)o1 0.6%
O=C(CN1CCN(C2CCCCC2)CC1)Nc1ccccc1N1CCCCC1 0%
O=S(=O)(NCc1cccnc1)c1ccc(Cl)nc1 0.4%
Cc1nn(-c2cc(Cl)ccc2N)c(=O)c2ccccc12 0%
O=C(Nc1cccc(-c2nc3ncccc3o2)c1)c1ccco1 0.2%
CCN(CC)CC(=O)c1c[nH]c2ccc(OC)cc12 0.3%
Cc1cccc(OCC(O)CN2CCN(CCN3C(=O)c4cccc5cccc(c45)C3=O)CC2)c1C (stereo not drawn) 0%
COc1ccc(C2CC(c3cccc(OC)c3)=NN2c2ccc(S(N)(=O)=O)cc2)cc1 (stereo not drawn) 0.5%
COc1ccc(C(=O)N(Cc2ccccc2)c2ccc(C)cc2)cc1S(=O)(=O)N1CCOCC1 1.5%
C/C(=C\c1ccccc1)C1NC(=O)c2c(sc3c2CCCC3)N1 (stereo not drawn) 0%
CN(C(=O)CSc1nnc(C2CC2)n1C)C1CCCc2ccccc21 (stereo not drawn) 0%

Double positive, 10.5%:
CC(=O)Nc1ccc(S(=O)(=O)Nc2ccc(N3CCCCC3)cc2)cc1

Double positive, 0.2%:
Fc1cccc(Cl)c1CSc1ccc(-c2ccco2)nn1
CC(=O)Nc1ccc(S(=O)(=O)Nc2ccc(N3CCOCC3)c(F)c2)cc1

Double positive, 0.4%:
COc1ccc(-c2ccc(OC(=O)NC3CCS(=O)(=O)C3)cc2)cc1 (stereo not drawn)
